Test system: HT29 RNF43 G659fs (RNF43 659mut, CRISPR-edited)
Test: cell viability activity relative to DMSO (negative = inhibition); higher = more viable cells (less growth inhibition)
Conditions: 5 µM; 96 h
Description: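 Broad Repurposing Library primary screen at a single dose of 5 uM. HT29 sg-Ctrl and HT29 RNF43 G659fs CRISPR-edited isogenic cells were seeded at 2500 cells/well in 384-well plates in duplicate and treated for 96 h. Viability was read by CellTiter-Glo and reported as % activity relative to DMSO, with MG132 as the positive control (negative = growth inhibition).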

Compound | cell viability activity
O=C(/C=C/c1ccc2ccccc2n1)c1ccncc1 | -68.9%
CCCCCCCCCCC(CO)CCCCCCCC (stereo not given) | -65.4%
CN1CC[C@@H](c2c(O)cc(O)c3c(=O)cc(-c4ccccc4Cl)oc23)[C@@H]1CO | -90.1%
CNC(=O)c1cccc(-c2ccc3c(N4CCOC[C@@H]4C)nc(N4CCOC[C@@H]4C)nc3n2)c1 | -62.5%
CN[C@H](C(=O)N[C@H](C(=O)N(C)[C@H](/C=C(\C)C(=O)O)C(C)C)C(C)(C)C)C(C)(C)c1ccccc1 | -56.6%
CCn1cc(-c2ccnc3[nH]c(-c4cccc(CN(C)C)c4)cc23)c(-c2ccc(NC(=O)N(C)C)cc2)n1 | -84.6%
CN(C)Cc1ccc(S(=O)(=O)n2ccc(/C=C/C(=O)NO)c2)cc1 | -72.5%
Nc1ccc2cc3ccc(N)cc3nc2c1 | -64.5%
C/C=C1\NC(=O)[C@H]2CSSCC/C=C/[C@H](CC(=O)N[C@H](C(C)C)C(=O)N2)OC(=O)[C@H](C(C)C)NC1=O | -94.9%
CNCc1ccc(-c2cc(-c3nc(-c4ccc(S(=O)(=O)C(C)C)cc4)cnc3N)on2)cc1 | -78.3%
CCC1=C[C@@H]2CN(C1)Cc1c([nH]c3ccccc13)[C@@](C(=O)OC)(c1cc3c(cc1OC)N(C)[C@H]1[C@@](O)(C(=O)OC)[C@H](OC(C)=O)[C@]4(CC)C=CCN5CC[C@]31[C@@H]54)C2 | -62.4%
O=C(NC[C@H](O)CO)c1ccncc1Nc1ccc(I)cc1F | -83.4%
CN(C)C/C=C/C(=O)Nc1cc2c(Nc3ccc(F)c(Cl)c3)ncnc2cc1O[C@H]1CCOC1 | -26.4%
Cn1c(=O)n(-c2ccc(C(C)(C)C#N)cc2)c2c3cc(-c4cnc5ccccc5c4)ccc3ncc21 | -56.8%
CC(=O)c1cnc2ccc(-c3cc(Cl)c(O)c(Cl)c3)nc2c1N[C@H]1CC[C@H](CN(C)C)CC1 | -89.2%
CC(C)NCCCn1c(Sc2cc3c(cc2I)OCO3)nc2c(N)ncnc21 | -87%
N#CC1(c2ccc(NC(=O)c3cccnc3NCc3ccncc3)cc2)CCCC1 | -45.5%
COc1cc(C(=O)N2CCC(N3CCN(C)CC3)CC2)ccc1Nc1ncc2c(n1)N(C)c1ccccc1C(=O)N2C | -56.1%
CC1NC(=O)C(N)CNC(=O)C(C2CCN=C(N)N2)NC(=O)/C(=C\NC(N)=O)NC(=O)C(CNC(=O)CC(N)CCCN)NC1=O (stereo not given) | -29.5%
CN1CCN(S(=O)(=O)c2ccc(-c3cnc(N)c(C(=O)Nc4cccnc4)n3)cc2)CC1 | -46.3%

Compound | cell viability activity
CN(C)C(=S)SC(=S)N(C)C | -30.9%
Nc1nccc2c1ncn2[C@@H]1C=C(CO)[C@@H](O)[C@H]1O | -41.6%
Cc1cc(I)ccc1Nc1c(C(=O)NOCC2CC2)cc(F)c(F)c1F | -65.5%
C=C1C(=O)CC2CC3OC3(C)CCC3OC3(C)C[C@H](OC(C)=O)C1C2(C)C (stereo not given in full) | -28.6%
CCN1CCC[C@H]1CNC(=O)c1c(OC)ccc(Br)c1OC | -49.5%
CC(C)NC(=O)N1CC[C@H](NC2=Nc3cc(F)ccc3N(CC(F)F)c3ccc(Cl)cc32)C1 | -49.3%
CNC(=O)c1nn(C)c2c1C(C)(C)Cc1cnc(Nc3ccc(N4CCN(C)CC4)cc3)nc1-2 | -66.2%
COc1cc2ncnc(Nc3ccc(F)c(Cl)c3)c2cc1NC(=O)/C=C/CN1CCCCC1 | -93.1%
CCNCCCNCCCCNCCCNCC | -31%
CC(C)N(C[C@H]1O[C@@H](n2cnc3c(N)ncnc32)[C@H](O)[C@@H]1O)[C@H]1C[C@@H](CCc2nc3cc(C(C)(C)C)ccc3[nH]2)C1 | -24.1%
Cn1cc(CNCC2CCN(c3ncc(C(=O)NO)cn3)CC2)c2ccccc21 | -95.9%
CCc1nc(C(N)=O)c(Nc2ccc(N3CCC(N4CCN(C)CC4)CC3)c(OC)c2)nc1NC1CCOCC1 | -46.8%
Cc1cc(C(=O)NOCCO)c(Nc2ccc(I)cc2F)n(C)c1=O | -83.4%
CC(NCCC(c1ccccc1)c1ccccc1)c1ccccc1 (stereo not given) | -64.5%
O=[N+]([O-])c1ccccc1S(=O)(=O)NCC1CCC(CNCC2CCc3ccccc3C2)CC1 (stereo not given) | -63.8%
Nc1ccc(-c2cccc3c(=O)cc(N4CCOCC4)oc23)cc1 | -64.9%
CC(C)Nc1cc(-c2c[nH]c(C(=O)N[C@H](CO)c3cccc(Cl)c3)c2)c(Cl)cn1 | -71.1%
CCCCCCCCNC(C)C(O)c1ccc(SC(C)C)cc1 (stereo not given) | -87.2%
CCN1CCN(c2ccc(C(C)(C)NC(=O)c3cc4[nH]c5ccccc5c(=O)c4cc3F)cn2)CC1 | -45.9%
Cc1cc(NC(=O)NCCN2CCC(O)(Cc3ccccc3)CC2)c2ccccc2n1 | -36.2%

From the supplement of paper PMC9177965
